# Bioassay records: PubChem, several laboratories
# Mtb FBA inh: Mtb FBA enzyme inhibitors, primary screen, biochemical, fluorescence, strain H37Rv. Fructose-bisphosphate aldolase (Mycobacterium tuberculosis (strain ATCC 25618 / H37Rv)), …. purified M. tuberculosis FBA, fluorescence read-out. inhibition, % at 1 µM. 360,000 tested, 2.3% active. AID 588726, 2011;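 note: 0% = vehicle and 100% = reference inhibitor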
# GDH-TPI counter-1: GDH-TPI coupling enzyme inhibitors, primary screen, artefact control for M. tuberculosis FBA inhibitor project, biochemical, absorbance, full deck; inhibition, % at 4.8 µM; GDH-TPI coupled enzyme counterscreen, NADH absorbance; AID 588335, 2011; 360,000 tested, 1.2% active; in the data active = inhibition above about 30%;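 note: 0% = DMSO wells and 100% = wells lacking the enzyme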
# UGM FP inh: M. tuberculosis UGM enzyme inhibitors, primary screen, biochemical, fluorescence polarization, single point; 320,000 tested, 0.06% active; inhibition, % at 10 µM; purified UGM, fluorescence polarization probe displacement; in the data active = inhibition above about 10%, passing the limit was not always enough
# Target sequence (P9WIQ1 whole entry, looked up): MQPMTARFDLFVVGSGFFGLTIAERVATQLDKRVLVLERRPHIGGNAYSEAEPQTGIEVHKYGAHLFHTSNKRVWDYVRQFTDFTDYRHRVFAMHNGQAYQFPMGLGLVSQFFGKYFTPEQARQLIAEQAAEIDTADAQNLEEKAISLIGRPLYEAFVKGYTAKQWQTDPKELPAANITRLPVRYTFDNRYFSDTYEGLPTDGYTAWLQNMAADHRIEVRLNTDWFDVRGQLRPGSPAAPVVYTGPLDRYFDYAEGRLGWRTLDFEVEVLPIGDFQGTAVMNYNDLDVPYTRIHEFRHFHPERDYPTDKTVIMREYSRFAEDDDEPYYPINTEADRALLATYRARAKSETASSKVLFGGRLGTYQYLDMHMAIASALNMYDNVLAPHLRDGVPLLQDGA
# Rv3671c inh: Rv3671c serine protease inhibitors, primary screen, biochemical, fluorescence polarization, M. tuberculosis H37Rv; inhibition, % at 5.96 µM; 320,000 tested, 0.048% active; in the data active = inhibition above about 38%;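 note: extracellular domain of Rv3671c used as enzyme; 0% = enzyme with DMSO and 100% = no enzyme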
# Mtb FBA confirm: M. tuberculosis aldolase blockers, biochemical, fluorescence, strain H37Rv, confirmation. shares compounds with Mtb FBA inh. purified M. tuberculosis FBA, fluorescence read-out. inhibition, % at 1 µM. 5,600 tested, 78% active;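 note: 0% = vehicle wells and 100% = reference inhibitor wells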
# GDH-TPI counter-2: GDH-TPI coupling enzyme inhibitors, artefact control for M. tuberculosis FBA inhibitor project, biochemical, fluorescence, high throughput | shares compounds with Mtb FBA inh | GDH-TPI coupled enzyme counterscreen | inhibition, % at 1 µM | 5,600 tested, 81% active; in the data active = inhibition above about 10%
# Active calls of the source: *; . = no result shown; + = active, no number. This is a sample that favours compounds with a hit; in the whole collection about 3.5% have one here. Cut-off read from the data, not from the text of the source, unless noted: active = inhibition above about 27%; inactive = the rest.
SMILES,Mtb FBA inh,GDH-TPI counter-1,UGM FP inh,Rv3671c inh,Mtb FBA confirm,GDH-TPI counter-2
CN1CCN(c2ccc(CNC(=O)c3ccc(-c4cnn(C)c4)c4ccoc34)cc2)CC1,-2,1,.,.,.,.
COc1ccc(COC(=O)c2ccc(Br)c(S(=O)(=O)N3CCOCC3)c2)cc1F,2,8,1,-12,.,.
COCCNC(=O)/C(C#N)=C/c1c(N2CCN(c3ccc(OC)cc3)CC2)nc2c(C)cccn2c1=O,80*,2,-2,-6,73*,58*
COc1cccc(-c2cnc3cccnn23)c1,53*,-3,.,.,97*,69*
COc1cc2sc3cc(NCC[C@@H]4CCCN4C)ccc3c(=O)c2cc1OC,32*,42*,-3,-13,+,194*
CC1CCCCN1Cc1c(O)ccc2c(=O)c(-c3nc4ccccc4s3)coc12 (configuration not stated),0,17,-4,5,.,.
CC(=O)c1cccc(-c2cnc3c(NC=O)cc(-c4ccc(F)cc4)cn23)c1,-2,9,.,.,.,.
CCC(CC)C(=O)N1CC(=O)Nc2ccc(F)cc2C1c1ccc(F)cc1 (configuration not stated),-1,8,0,2,.,.
CCOC(=O)c1sc2nc(C)nc(NCCc3ccc(S(N)(=O)=O)cc3)c2c1C,35*,4,0,-2,96*,78*
COc1ccc2oc(=Nc3cccc(F)c3)c(C(N)=O)cc2c1,39*,2,-1,-11,7,-4
CCOC(=O)Nc1ccc2c(COC(=O)c3ccccc3O)cc(=O)oc2c1,56*,20,-1,-6,38*,32*
Nc1ncnc2nc(SCc3ccccc3)[nH]c12,-1,-16,-3,5,.,.
Cn1c(SCC(=O)N2CCCC2=O)nc2ccccc21,-2,-5,-1,2,.,.
N#Cc1nc(-c2ccco2)oc1NCCCn1ccnc1,60*,2,0,3,121*,93*
CCCCN(CC)CCCNC(=O)c1cc2c(=O)[nH]c3ccccc3c2s1,72*,26,3,-4,170*,153*
C/C(=C\COc1ccc2ccc(=O)oc2c1)CC[C@@H](O)C(C)(C)O,83*,16,0,3,-5,-5
CCOC(=O)c1[nH]c2ccc(F)cc2c1NC(=O)Nc1ccccc1OC,-3,1,0,0,.,.
COC(=O)c1ccc2c(=O)sc(N3CCC(C(N)=O)CC3)nc2c1,40*,-2,0,8,72*,61*
NC(=O)c1ccccc1NC(=O)/C=C/C(=O)O,50*,-1,2,-7,57*,49*
CC(=O)c1ccc(OCC(=O)Nc2ccc3c(c2)OCO3)cc1,-1,3,.,.,.,.
CCOC(=O)c1sc2nc(C(C)C)c3c(c2c1N)CCC3,29*,4,-2,3,96*,82*
OC(c1ccc(F)c(F)c1)c1nc(-c2ccc(F)c(Cl)c2)cs1 (configuration not stated),-2,3,.,.,.,.
CC1CN(S(=O)(=O)c2ccc(CN3C(=O)c4cccnc4C3=O)s2)c2ccccc2O1 (configuration not stated),0,6,-2,5,.,.
CCc1cc(=O)oc2c(C)c(OC(C)C(=O)NCC3CCC(C(=O)O)CC3)ccc12 (configuration not stated),7,6,-3,10,.,.
O=C(NC(=S)NNC(=O)c1ccc(Cl)cc1Cl)c1cccnc1,-2,2,.,-11,.,.
SMILES,Mtb FBA inh,GDH-TPI counter-1,UGM FP inh,Rv3671c inh,Mtb FBA confirm,GDH-TPI counter-2
CCCCNC(=O)c1cc2cc(CC)ccc2[nH]1,31*,11,-2,-8,79*,65*
Cc1cc(=O)oc2cc(OCC(=O)N3CCN(C(=O)C4COc5ccccc5O4)CC3)ccc12 (configuration not stated),35*,16,-1,8,+,+
CC1Cc2ccccc2N1C(=O)COC(=O)c1ccccc1NCCO (configuration not stated),109*,16,2,-1,80*,67*
COc1c(C)cc(S(=O)(=O)NCc2ccco2)c(C)c1C,-4,-8,1,14,.,.
Nc1cc(Cl)ccc1C(=O)OCC(=O)NC1CCCCC1,13,0,.,-6,.,.
COCCn1c(=S)[nH]c2cc(C(=O)NCc3ccc(F)cc3)ccc2c1=O,4,19,.,.,.,.
COc1ccc2cc(OC)c(C(=O)N3CCOCC3)cc2c1,36*,-8,-1,-2,-2,-4
CCOC(=O)c1nc(-c2ccccc2)oc1N1CCOCC1,97*,4,-1,-3,120*,95*
CCC(C)(C)n1nnnc1CN1CCC(NC(=O)c2ccc(Br)cc2)CC1,33*,4,-1,5,4,-2
COc1ccc(/C=C/c2ccncc2)cc1,2,22,4,-6,.,.
CC(=O)NO,-1,7,-3,0,.,.
COc1ccc(/C=C/c2c(-c3ccc(OC)cc3)oc3cccnc23)cc1,41*,12,0,-3,4,-2
CCNc1nc(Oc2ccc(F)cc2)cc(C(F)(F)F)n1,2,-3,3,-5,.,.
Cc1cccc2nc(=S)n(C(=O)c3ccco3)n12,0,27,2,-5,.,.
O=C(Nc1nccs1)c1ccccc1Br,1,9,-3,-8,.,.
Cc1nnc(SCC(=O)NC(C)(C)C)n1NCc1ccc(Cl)cc1,-4,-4,-3,-2,.,.
CCCCC1(C)NC(=O)c2c(C)sc(C(=O)OCC)c2N1 (configuration not stated),25,3,2,-1,.,.
CCOC(=O)Cc1csc(-n2sc3ccccc3c2=O)n1,-1,4,4,-11,.,.
CCOC(=O)C(=O)N(C)c1c(CC)nc2c(OCc3ccc(OC)cc3)cccn12,0,3,.,.,.,.
O=C(CSc1nnc(C2CC2)n1-c1ccccc1)N1CCCC1,6,7,-3,-8,.,.
CC(C)Oc1ncnc2c1[nH]c1ccccc12,33*,-7,-3,2,165*,130*
O=S(=O)(c1cccs1)N1CN(Cc2ccccc2)c2nc3ccccc3nc21,32*,36*,4,-7,40*,27*
Cc1ccc(CCNC(=O)Cn2ccc3cc(S(=O)(=O)N4CCCC4)ccc32)cc1,84*,-8,2,-4,44*,27*
O=C(Nc1ccnn1C1CCN(Cc2cccc(OCCO)c2)CC1)c1cccc(F)c1,-1,0,-3,-4,.,.
CCOCCCNC(=O)c1cc2c(=O)[nH]c3ccccc3c2s1,71*,11,-1,-5,+,+
